{"source": "PubChem BioAssay (EPA / NIEHS)", "note": "Records with an inconclusive call do not appear. The source made the active and inactive calls. Rule for the calls: active = hit-call score of the fitted dose curve at least 0.9, where 1 is the maximum; inconclusive = response in the unintended direction; inactive = score below 0.9."}
{"assay": "TOX21_p53_BLA_p5_viability: Viability Assessment in the Tox21 HCT-116 p53 Agonism Beta-lactamase Assay, Phase 5 (AID 2283600)", "text": "TOX21_p53_BLA_p5 is a cell-based, single-readout assay that uses HCT116, a human intestinal cell line, […] in a 1536-well plate.TOX21_p53_BLA_p5_viability is an assay readout measuring cellular ATP content and detected with CellTiter-Glo Luciferase-coupled ATP quantitation.TOX21_p53_BLA_p5_viability used a type of viability reporter where loss-of-signal activity can be used to understand changes in the cell viability. Furthermore, this assay endpoint can be referred to as a secondary readout, because this assay has produced multiple assay endpoints where this one serves a viability function. To generalize the intended target to other relatable targets, this assay endpoint is annotated to the cell cycle intended target family, where the subfamily is cytotoxicity.\nThawing Method: Place 14 mL of pre-warmed thaw medium into a 15 mL of conical tub. Remove the vial of cells to be thawed from liquid nitrogen and thaw rapidly by placing at 37C in a water bath with gentle agitation for 1-2 minutes. Decontaminate the vial by wiping with 70% ethanol before opening in a biological safety cabinet. Transfer the vial contents drop-wise into 14 mL of thaw medium in a sterile 15-mL conical tub. Centrifuge cells at 900 rpm for 4 minutes and resuspend in thaw medium. Transfer contents to the T75 tissue culture flask containing Thaw Medium and place flask in a humidified 37C/5% CO2 incubator. Switch to growth medium at first passage.Propagation Method: Aspirate medium, rinse once in DPBS, add 0.25% Trypsin/EDTA and swirl to coat the cell evenly. Add an equal volume of Growth Medium to inactivate Trypsin after 2-3 minutes incubation at 37C. Centrifuge cells at 900 rpm for 4 minutes and resuspend in growth medium. Cell should be passage or fed at least twice a week.Assay Protocol: Harvest cells from culture in growth medium and resuspend in assay medium. 2.2 Dispense 4000 cells/5 uL/well into 1536-well black/clear bottom plates using a Multidrop dispenser. After the cells were incubated at 37C for 5 hours, 23 nL of compounds dissolved in DMSO were transferred to the assay plate by a PinTool resulting in a 217-fold dilution. Incubate the plates for 16 hours at 37C, 5% CO2. Add 1 uL of 6X LiveBLAzer FRET B/G (CCF4-AM) Substrate Mixture to each well using a BioRAPTR dispenser and incubate the plates at room temperature for 2 hours. Measure fluorescence intensity at 460 and 530 nm emission and 405 nm excitation by an Envision detector. Data is expressed as the ratio of 460nm/530nm emissions. Add 4 uL of Cell-titer Glo to each well using BioRAPTR and incubate the plates at room temperature for […]. For cell viability readout that measures cytotoxicity, 4 ul/well of CellTiter-Glo reagent was added into the assay plates using a Flying Reagent Dispenser. After 30 min incubation at room temperature, the luminescence intensity in the plates was measured using a ViewLux plate reader."}
{"smiles": "O=C1NC(=O)c2cc([N+](=O)[O-])ccc21", "outcome": "inactive"}
{"smiles": "N[C@@H](CSCCCO)C(=O)O", "outcome": "inactive"}
{"smiles": "S=C(SSSSSSC(=S)N1CCCCC1)N1CCCCC1", "outcome": "inactive"}
{"smiles": "Cc1ncc(COP(=O)(O)O)c(CN)c1O", "outcome": "inactive"}
{"smiles": "CS(=O)(=O)c1ccc([C@@H](O)[C@@H](COC(=O)CN)NC(=O)C(Cl)Cl)cc1", "outcome": "inactive"}
{"smiles": "CCCC(C)C", "outcome": "inactive"}
{"smiles": "CC(C)(CCC(=O)O)C(=O)O", "outcome": "inactive"}
{"smiles": "CC(=O)N[C@@H](Cc1ccc(O)cc1)C(=O)O", "outcome": "inactive"}
{"smiles": "CCN(CC)C(=O)[C@]1(c2ccccc2)C[C@@H]1CN", "outcome": "inactive"}
{"smiles": "Nc1nc(NC2CC2)c2ncn([C@H]3C=C[C@@H](CO)C3)c2n1", "outcome": "inactive"}
{"smiles": "Cc1onc(-c2c(Cl)cccc2Cl)c1C(=O)N[C@@H]1C(=O)N2[C@@H]1SC(C)(C)[C@@H]2C(=O)O", "outcome": "inactive"}
{"smiles": "Cc1cc(O)ccc1N", "outcome": "inactive"}
{"smiles": "CC(C)OC(=O)C(C(=O)OC(C)C)=C1SC=CS1", "outcome": "inactive"}
{"smiles": "O=C(c1ccc(F)cc1)C1CCN(CCn2c(=S)[nH]c3ccccc3c2=O)CC1", "outcome": "inactive"}
{"smiles": "CCCCOC(=O)C(=O)OCCCC", "outcome": "inactive"}
{"smiles": "CC/C=C(\\C(=O)N[C@@H]1C(=O)N2C(C(=O)OCOC(=O)C(C)(C)C)=C(COC(N)=O)CS[C@H]12)c1csc(N)n1", "outcome": "inactive"}
{"smiles": "CCCCOC(=O)C(=O)Nc1cccc(-c2nn[nH]n2)c1", "outcome": "inactive"}
{"smiles": "c1ccc2nccnc2c1", "outcome": "inactive"}
{"smiles": "C1CCc2nnnn2CC1", "outcome": "inactive"}
{"smiles": "Cc1ccc(O)c(N)c1", "outcome": "inactive"}
{"smiles": "NC(=O)OC[C@@H]1[C@H](NC(=O)/C(=N\\OCC(=O)O)c2csc(N)n2)C(=O)N1S(=O)(=O)O", "outcome": "inactive"}
{"smiles": "C[C@@H](N)C(=O)O", "outcome": "inactive"}
{"smiles": "C1=CCC2CC=CC2C1", "note": "(stereo not given)", "outcome": "inactive"}
{"smiles": "CC1(C)OC(=O)NC1=O", "outcome": "inactive"}
{"smiles": "O=C(O[C@@H](C(=O)O)[C@@H](OC(=O)c1ccccc1)C(=O)O)c1ccccc1", "outcome": "inactive"}
{"smiles": "C[C@H](O)C(=O)Nc1c(I)c(C(=O)NC(CO)CO)c(I)c(C(=O)NC(CO)CO)c1I", "outcome": "inactive"}
{"smiles": "CCCCC(=O)O[C@]1(C(=O)CO)CC[C@H]2[C@@H]3CCC4=CC(=O)CC[C@]4(C)[C@H]3[C@@H](O)C[C@@]21C", "outcome": "inactive"}
{"smiles": "Cn1nnnc1SCC1=C(C(=O)O)N2C(=O)[C@@H](NC(=O)[C@H](OC=O)c3ccccc3)[C@H]2SC1", "outcome": "inactive"}
{"smiles": "OCC(F)(F)F", "outcome": "inactive"}
{"smiles": "CCC(=O)CC", "outcome": "inactive"}
{"smiles": "CCC(CO)(CO)CO", "outcome": "inactive"}
{"smiles": "CC(C)(O/N=C(\\C(=O)N[C@@H]1C(=O)N2C(C(=O)[O-])=C(C[n+]3ccccc3)CS[C@H]12)c1csc(N)n1)C(=O)O", "outcome": "inactive"}
{"smiles": "Cc1ccc(C=O)cc1C", "outcome": "inactive"}
{"smiles": "c1ccc(SCCSc2ccccc2)cc1", "outcome": "inactive"}
{"smiles": "CC1CCCC(=O)C1=O", "note": "(stereo not given)", "outcome": "inactive"}
{"smiles": "NS(=O)(=O)c1cc(-c2nn[nH]n2)c(NCc2cccs2)cc1Cl", "outcome": "inactive"}
{"smiles": "C[C@H]1NCc2cc(-c3ccc4c(=O)c(C(=O)O)cn(C5CC5)c4c3OC(F)F)ccc21", "outcome": "inactive"}
{"smiles": "O=C1CCCc2ccccc21", "outcome": "inactive"}
{"smiles": "FC(F)(F)c1cccc(Cl)c1", "outcome": "inactive"}
{"smiles": "c1ccc2c(CCC3CCNCC3)c[nH]c2c1", "outcome": "inactive"}
